Screens (PubChem BioAssay)
APE1 inh – blocks human APE1 abasic DNA cleavage | recombinant APE1, TAMRA/BHQ-2 abasic DNA cleavage fluorescence | hit rate 0.35% among 350,000 | Potency, µM (doses to about 65.8 µM), usual class: inhibitors | P27695; note: nearly all actives have a fitted effect of over 55% in size
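Substrate: short duplex with […] THF abasic site, 5'-TAMRA and 3'-BHQ-2, 50 nM final. APE1 at 0.75 nM, preincubated 15 min RT with compound. Fluorescence increase from first to third read measured activity.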
BLM inh – inhibitors of human Bloom syndrome helicase BLM; recombinant BLM DNA unwinding, fluorescence dequenching; Potency, µM (doses to about 56.1 µM), most hits filed as inhibitors; hit rate 0.2% among 350,000; AID 2528; P54132; note: nearly all actives have a fitted effect of over 35% in size
L3MBTL1 block – blocks human L3MBTL1; AID 485360; Q9Y468; AlphaScreen L3MBTL1–H3K9me1 peptide binding; Potency, µM (top dose mostly 57.1 µM), usual class: inhibitors; hit rate 0.66% among 230,000; note: nearly all actives have a fitted effect of over 60% in size
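First, the protein-peptide complex forms for 30 min at room temperature (L3MBTL1 50 nM, biotinylated H3K9me1 peptide 75 nM). Next, compounds are pin-transferred and incubated 30 min. Finally, AlphaScreen beads are added and read after 30 min.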
KDM4E inh – JMJD2E (human) inhibition. JMJD2E catalytic domain, FDH-coupled NADH fluorescence (FDH is formaldehyde dehydrogenase). Potency, µM (titrated, usually from 57.1 µM), actives largely listed as inhibitors. hit rate 1.6% among 230,000. AID 2147; active = well fitted inhibition curve with a large enough effect, not every such curve was filed as active; inconclusive = small, poorly fitted or top-dose-only effect, or another doubt; inactive = no such curve, though single readings can be large or run the other way; note: nearly all actives have a fitted effect of over 50% in size
GoLoco inh red – RGS12 GoLoco-Gai1 interaction inhibition. P63096. Gai1:RGS12 GoLoco peptide FP, rhodamine, 10 min. Potency, µM (highest dose often 61.6 µM), usual class: inhibitors. hit rate 0.44% among 230,000. AID 880; active = well fitted inhibition curve with a large enough effect, not every such curve was filed as active; inactive = no such curve, though single readings can be large or run the other way; note: nearly all actives have a fitted effect of over 30% in size
Target sequence (P63096 whole entry, looked up): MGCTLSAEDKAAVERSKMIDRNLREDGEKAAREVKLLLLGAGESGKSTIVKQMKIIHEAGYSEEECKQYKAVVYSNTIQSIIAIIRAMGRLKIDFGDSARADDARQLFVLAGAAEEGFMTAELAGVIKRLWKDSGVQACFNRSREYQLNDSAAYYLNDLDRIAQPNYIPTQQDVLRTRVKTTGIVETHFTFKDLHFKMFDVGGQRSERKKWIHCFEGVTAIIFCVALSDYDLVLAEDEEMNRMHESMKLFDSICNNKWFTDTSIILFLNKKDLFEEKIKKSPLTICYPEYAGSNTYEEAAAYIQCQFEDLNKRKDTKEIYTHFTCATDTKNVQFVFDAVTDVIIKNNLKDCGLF
RECQ1 inh-1 – inhibitors of human RECQ1 DNA helicase; P46063; RECQ1 DNA unwinding, red fluorescence kinetic read; Potency, µM (highest dose often 57.3 µM), actives largely listed as inhibitors; hit rate 0.54% among 240,000; note: nearly all actives have a fitted effect of over 30% in size
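50 nM RECQ1T1 preincubated 15 min with compound in Tris pH 8.0 buffer with MgCl2, DTT, Tween-20 and 2.5 ug/ml poly(dI-dC); started with 200 nM TAMRA/BHQ-2 forked duplex and 2 mM ATP. Unwinding read as fluorescence (525/598 nm), two reads 2 h apart.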
RECQ1 conf – confirmation of human RECQ1 helicase inhibitors. hit rate 28% among 610. shares compounds with RECQ1 inh-1. RECQ1 helicase DNA unwinding, fluorescence. AID 2708. Potency, µM (highest dose often 229 µM), usual class: inhibitors; note: nearly all actives have a fitted effect of over 45% in size
ADP FP counter – displaces ADP in a fluorescence polarization counter-screen for RECQ1 hits; Potency, µM (series often up to 228 µM), actives largely listed as inhibitors; AID 2711; hit rate 27% among 530; ADP fluorescence polarization displacement counterscreen; shares compounds with RECQ1 inh-1; note: nearly all actives have a fitted effect of over 45% in size
RECQ1 inh-2 – RECQ1 helicase inhibition confirmed, round 2; shares compounds with RECQ1 inh-1; recombinant RECQ1 DNA unwinding, red fluorescence; Potency, µM (top dose mostly 119 µM), most hits filed as inhibitors; hit rate 15% among 1,100; note: nearly all actives have a fitted effect of over 50% in size
Numbers stand for hits; i = inactive; ? = inconclusive; nt = no result shown; [ ] = dose if it differs, or a comment. This excerpt belongs to a sample that is enriched for hits. Unless noted, calls come from the whole dose curve; as a rule, active = well fitted curve in the direction sought with a large enough effect; inconclusive = small, poorly fitted or top-dose-only effect, or another doubt; inactive = no such curve, though single readings can be large; an effect the other way counts as inactive or inconclusive.

SMILES | APE1 inh | BLM inh | L3MBTL1 block | KDM4E inh | GoLoco inh red | RECQ1 inh-1 | RECQ1 inh-2 | others
N#C/C(=C/c1ccncc1)c1nc2ccccc2c(=O)[nH]1 | i | i | nt | i | i | i | nt
Cc1ccc(S(=O)(=O)Nc2ccc(-c3nnc(SCc4ccccc4Cl)o3)cc2)cc1 | i | i | i | i | i | i | nt
Cc1ccc(Nc2nc(=O)[nH]nc2C)cc1 | i | i | nt | i | i | i | nt
CC(C)(C)c1ccc(S(=O)(=O)c2cnc(SCC(=O)Nc3ccc(F)c(Cl)c3)[nH]c2=O)cc1 | nt | i | nt | nt | nt | nt | nt
CC(=O)OC[C@@H]1O[C@H](CCO/N=C\[C@@H](C)[C@H](OCc2ccccc2)C(C)C)C=C[C@@H]1OC(C)=O | ? | i[12.4 µM] | nt | nt | nt | i[11.5 µM] | nt
Cc1ccccc1C(=O)N=c1ccn(-c2nc3ccccc3nc2NS(=O)(=O)c2ccccc2)cc1 | i | i | nt | nt | nt | nt | nt
Cc1oc(-c2ccc(Cl)cc2)cc1-c1nn2c(-c3ccoc3C)nnc2s1 | ? | 10µM | ? | i | i | 14µM | nt | RECQ1 conf=35µM;ADP FP counter=i
COC(=O)C[C@](O)(CCCC(C)(C)O)C(=O)O[C@@H]1C(OC)=CC23CCCN2CCc2cc4c(cc2[C@H]13)OCO4 (stereo partly drawn) | i | nt | nt | nt | nt | nt | nt
CCN1C(=O)/C(=C\c2ccc(-c3cccc(C(=O)OC)c3)o2)SC1=Nc1ccc(C(=O)O)cc1 | ? | i | i | nt | nt | nt | nt
CC1=C(c2ccc(Cl)cc2)S(=O)(=O)N=C1N1CCN(c2cccc(C(F)(F)F)c2)CC1 | nt | i | nt | nt | nt | nt | nt
O=C(CSc1nc2ccccc2c(=O)n1Cc1ccccc1)NCc1ccco1 | i | i | i | i | i | i | nt
O=C(NCCC1=CCCCC1)c1ccc2c(c1)N(Cc1ccc(F)cc1)C(=O)c1ccccc1S2(=O)=O | nt | i | nt | nt | nt | nt | nt
COc1ccc(-n2c(N)c(C(=O)NCC3CCCO3)c3nc4ccccc4nc32)c(OC)c1 (stereo not drawn) | ? | i | i | ? | i | ? | i
C/C(=N\NC(=O)CSCc1ccc([N+](=O)[O-])cc1)c1cccc(Br)c1 | i | i | i | i | i | 1µM | nt | RECQ1 conf=i
Cc1ccccc1-c1nc2scc(CCNS(=O)(=O)c3ccccc3)n2n1 | nt | i | nt | nt | nt | nt | nt
CCOc1cccc(NC(=O)c2ccc(S(=O)(=O)N3CCCC3)cc2)c1 | i | i | nt | i | i | 13µM | i
CCc1cc(=O)oc2cc(C)c(CN3CCCCC3)c(O)c12 | 22µM | 18µM | 13µM | ? | i | 10µM | i | RECQ1 conf=?;ADP FP counter=63µM
CCCCCn1c(=O)[nH]c2cc(C(=O)NCc3ccc(OC)cc3)ccc2c1=O | nt | i | nt | nt | nt | nt | nt
CN(C)c1ccc(/C=C2\SC(=S)N(Nc3ncc(C(F)(F)F)cc3Cl)C2=O)cc1 | i | i | i | i | i | 10µM | nt | RECQ1 conf=7.9µM;ADP FP counter=i
Cc1ccc(NCc2ccc(O)c3ncccc23)cc1C | i | i | i | i | i | i | nt
COc1ccc(-c2cc(C(=O)Nc3ccc(S(=O)(=O)Nc4onc(C)c4C)cc3)c3ccccc3n2)cc1OC | i | i | i | ? | i | i | nt
C/C(C/C(C)=C1/SC(=S)NC1=O)=C1\SC(=S)NC1=O | ? | i | nt | i | i | 14µM | nt | RECQ1 conf=?
O=C(NCc1cccc(Cl)c1)c1ccc(NC(=O)N2CC3CCCN3c3ccccc32)cc1 (stereo not drawn) | nt | i | nt | nt | nt | nt | nt
CC(=O)c1cccc(NC(=O)c2ccc(S(=O)(=O)N3CCCCC3)cc2)c1 | i | i | ? | i | i | i | nt
Cc1cccn2c(=O)c3cc(C(=O)N(Cc4ccccc4)C(C)C)sc3nc12 | nt | i | nt | nt | nt | nt | nt
N#Cc1sc2nc(C3CC3)cc(-c3ccccc3)c2c1N | i | i | i | ? | i | i | nt
O=C(CCc1nc2ccccc2s1)NC1CCOC1=O (stereo not drawn) | i | i | ? | i | i | ? | ?
